Experimental findings from ChEMBL document CHEMBL4513216, “Probing the Open Global Health Chemical Diversity Library for Multistage-Active Starting Points for Next-Generation Antimalarials” (ACS Infect Dis, 2020) are described below.

Among all 69,000 compounds or so, about 8,600 (12%) showed an effect of 50% or more. The sample holds strong results, similar compounds and a random draw of the others, so the mix is not that of the screen.

In this assay the test system is Plasmodium berghei. Put plainly: Screen against P. berghei liver stage (PbLuc), transformed with Luciferase, at 10uM. The class given is functional, HepG2. Particulars: tested at 10 uM.
As to `CCOC(=O)COc1cccc(NC(=O)C2COCCO2)c1` (configuration not stated), the INHIBITION stood at 8.24%.

For the compound `NC(=O)N1CCC2(CC1)CN(c1ccsc1)C(=O)CO2`, the INHIBITION was determined as 54.6%.

Take `Cc1ccc(CN2CCOCC3(CCN(Cc4cccs4)C3)C2)o1` (configuration not stated): the INHIBITION is on record as -34%.

As for `Cc1ccc(C(=O)N2C[C@@H]3CN(c4ncccn4)C[C@@H]3C2)cn1`, the INHIBITION amounted to 76.4%.

`CCCN1CCCCC1C(=O)Nc1ccc(-c2nnc[nH]2)cc1` (configuration not stated): the INHIBITION was -28.6%.

As for `CCn1nccc1CNc1[nH]cnc2nc(C)nc1-2`, the INHIBITION is recorded as 26.4%.

Take `CCn1cc(CN2CCCC(COc3ccccc3F)C2)cn1` (configuration not stated): the INHIBITION is on record as 69.3%.

As for `O=C(NCc1cccnc1)C1CN(c2cnc3ccccc3n2)CCN1` (configuration not stated), the INHIBITION was determined as 37.8%.

With `CCS(=O)(=O)c1ncc(CN2CCCC2)n1CCc1ccccc1`, the INHIBITION is 13%.

Consider `O=S(=O)(NCc1cccnc1OC1CCCC1)N1CCCCC1`, for which the INHIBITION is 21.9%.

For the compound `CN(Cc1ccc(C(N)=O)cc1)c1ccc(C(F)(F)F)cn1`, the INHIBITION is recorded as 1.79%.

Regarding `O=C(Cc1cccs1)N1CC[C@H]2[C@@H]1CCC(=O)N2c1cccnc1`, the INHIBITION amounted to 30.7%.

For `COCc1cc(NCCc2ccc(S(N)(=O)=O)cc2)n2nccc2n1`, the INHIBITION is 26.6%.

Consider `CC(C)(C)NC(=O)CN1CCCN(Cc2ccc(C#N)cc2)CC1`, for which the INHIBITION is listed as -7.77%.

In the case of `Cc1cc(N2CCCC(N(C)C)C2)n2nc(C)cc2n1` (configuration not stated), the INHIBITION is recorded as -1.16%.

Regarding `Cc1ccccc1OCC(O)C(=O)N1CCC2(CC1)CN(C)C(=O)O2` (configuration not stated), the INHIBITION is 39.6%.

`COc1cn(CC(=O)N2CCN(c3ccc(F)cc3)CC2)c(C)cc1=O`: the INHIBITION is on record as 39.6%.

Consider `O=C(CNc1ccccc1S(=O)(=O)C(F)F)NCc1ccco1`, for which the INHIBITION amounted to 33.2%.

Turning to `Cc1ccc(C(=O)NS(=O)(=O)c2ccccc2C)c(=O)[nH]1`, the INHIBITION is given as 24.6%.

With `Cc1cc(C(=O)NCc2ccnc(OCC(F)(F)F)c2)on1`, the INHIBITION was determined as -20.893%.

As to `COc1ncc(-c2cc(NC3CCCC3)nc3[nH]ccc23)c(OC)n1`, the INHIBITION is 66.7%.

In the case of `O[C@@H]1CN(Cc2ccc(F)cc2)CC[C@H]1NCc1ccccn1`, the INHIBITION is reported as 28.55%.

For `Cc1ncc(C(=O)NCCNC(=O)Cc2cccc(F)c2)s1`, the INHIBITION was -13.5%.

For `CN(C)CC(NC(=O)c1ccn(C)c(=O)c1)c1ccccc1` (configuration not stated), the INHIBITION was 4.34%.

Consider `CC(C)c1cc(C(=O)NCCN2CCOCC2)nc(N2CCCC2)n1`, for which the INHIBITION is reported as 51.6%.

For `O=C(Nc1ccc2c(c1)OCO2)N1CCN(CCc2ccccc2)CC1`, the INHIBITION is on record as 60.9%.

As to `COc1c(CNCCc2c[nH]c3ccccc23)c(C(C)C)nn1C`, the INHIBITION stood at 22.5%.

With `COC(=O)C(C)N(Cc1cc(=O)n(C)c(=O)n1C)C1CC1` (configuration not stated), the INHIBITION is given as -37.1%.

Consider `Cn1cc(CN2CCCC23CCN(c2nc4ccccc4s2)CC3)cn1`, for which the INHIBITION is 47%.

Take `CN(C)c1cnn(Cc2nc3ccccc3n2C)c(=O)c1`: the INHIBITION was 29.4%.

With `Cc1ccc(C(=O)N(C)CC(=O)NCC(F)(F)F)cn1`, the INHIBITION is listed as 42%.

For the compound `Cc1ccc(N2CCCN(C(=O)c3cccc4c3ccn4C)CC2)nn1`, the INHIBITION was found to be 38.5%.

Consider `CN1CCCC[C@@H]2[C@H]1[C@@H](c1ccccc1)CCN2S(=O)(=O)N1CCCC1`, for which the INHIBITION was found to be 61.7%.

As for `Cc1ccc(C)c(S(=O)(=O)CCN2CCCC2Cn2cccn2)c1` (configuration not stated), the INHIBITION was determined as 4.93%.

With `O=C(NC1(c2cccc(F)c2)CCOCC1)c1cc[nH]n1`, the INHIBITION turned out to be 13.5%.

Take `CCN1CCN(Cc2ccnc(-c3cccnc3)n2)CC1`: the INHIBITION was determined as 46.1%.

For the compound `CC(C)C(CNC(=O)CCn1cncn1)N1CCc2ccccc2C1` (configuration not stated), the INHIBITION was 60.5%.

As to `O=C(Cc1ccsc1)N1CCC(c2noc(-c3ccncc3)n2)CC1`, the INHIBITION came to -0.902%.

As to `Cc1ccc(CN2CCCn3nnc(COCCN(C)C)c3C2)s1`, the INHIBITION is reported as 54.8%.

Turning to `CN1CC(=O)N(C2CCC2)Cc2c(NC3CCNCC3)ncnc21`, the INHIBITION is reported as 20.9%.

With `Cc1ccccc1N1CCN(C(=O)c2cnn(C(C)C)c2)C(C)C1` (configuration not stated), the INHIBITION turned out to be 12.1%.

Consider `O=C(Cn1cnc2sccc2c1=O)NCCCc1nnc2ccccn12`, for which the INHIBITION is 28.3%.

Consider `Cc1ccc2cccc(S(=O)(=O)N(C)CC3CCN(C)CC3)c2n1`, for which the INHIBITION is recorded as 17.6%.

As to `O=C1COc2cc(S(=O)(=O)NCCC3=CCCCC3)c(Cl)cc2N1`, the INHIBITION was 48.4%.

Consider `COc1cc(NC(=O)c2ccc(C)cc2C)c(C(=O)N(C)C)cc1OC`, for which the INHIBITION is recorded as -7.36%.

Consider `CCOc1ccc(NC(=O)c2cc3c([nH]c2=O)CCC3)cc1`, for which the INHIBITION came to -29.6%.

Take `c1ccc(CN2CCOCC3(CCN(C4CCOCC4)C3)C2)cc1` (configuration not stated): the INHIBITION came to 50%.

Consider `CS(=O)(=O)N1C[C@H]2CC[C@@H](C1)N(C(=O)Cn1ccc3ccccc31)C2`, for which the INHIBITION is recorded as -7.98%.

For the compound `CNC(=O)C1CCC2(CCN(c3ncc(C)cn3)CC2)CO1` (configuration not stated), the INHIBITION amounted to 11.3%.

As for `c1cnc(N2CCO[C@H]3[C@H](OCc4cccnc4)CC[C@@H]32)nc1`, the INHIBITION came out at 21.5%.

Turning to `COc1ccc(F)c(-c2ncccc2C(=O)N2C[C@@H]3CC[C@H]2C3)c1`, the INHIBITION is reported as 39%.

In the case of `CC(C)(C)Oc1ccc(CN)c(C(F)(F)F)c1`, the INHIBITION was 30.8%.
